# tim23-1 inh: tim23-1 yeast growth inhibition. S. cerevisiae tim23-1 growth, BacTiter-Glo luminescence, 24 h. inhibition, % at 20 µM. actives 1.3% (n = 330,000). AID 463212;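 active = growth inhibition of the mutant yeast at or above 50%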;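 note: temperature-sensitive mutant grown at 25 °C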
# TIM10 inh: growth inhibitors of TIM10 yeast strain | S. cerevisiae TIM10 strain growth, BacTiter-Glo luminescence, 24 h | inhibition, % at 10 µM | actives 1.4% (n = 330,000) | AID 463195;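 active = inhibition of 40% or more at the single tested concentration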;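 note: wild-type TIM10 isogenic control strain grown at permissive 25 °C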
# tim10-1 inh: growth inhibitors of tim10-1 mutant yeast. actives 2.2% (n = 330,000). S. cerevisiae tim10-1 ts strain growth, BacTiter-Glo, 24 h. inhibition, % at 20 µM;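 active = inhibition of at least 40%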;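 note: mutant grown at 25 °C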
# NLRP3 yeast inh: inhibitors of NALP3 inflammasome in yeast | inhibition, % at 10 µM | actives 0.39% (n = 330,000) | AID 2825 | Yeast reconstituted NLRP3/ASC/caspase-1, beta-gal luminescence, 24 h;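 active = inhibition of 50% or more; inactive = inhibition below 50%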
# NALP1 yeast inh: blocks the NALP1 inflammasome reconstituted in yeast. S. cerevisiae NALP1/ASC/caspase-1 growth, X-gal OD620, 72 h. inhibition, % at 10 µM. actives 0.61% (n = 280,000). AID 2071; in the data active = inhibition mostly above about 24%, no sharp cut-off; inactive = mostly below about 32%
# tim10-1 confirm: tim10-1 yeast growth inhibition, confirmed. shares compounds with tim10-1 inh. S. cerevisiae tim10-1 ts strain growth, BacTiter-Glo, 24 h. inhibition, % at 20 µM. actives 56% (n = 7,400). AID 463213;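 active = inhibition of yeast growth at or above a set limit in either of two repeat tests at 20 µM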;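 note: tim10-1 mutant grown at permissive 25 °C to find synthetic lethal compounds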
# TIM10 conf: confirmation of TIM10 yeast growth inhibitors | inhibition, % at 10 µM | actives 63% (n = 4,600) | shares compounds with TIM10 inh | S. cerevisiae tim10 strain growth, BacTiter-Glo luminescence, 24 h;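 active = inhibition of yeast growth at or above a set limit in either of two replicates at 10 µM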; note: this counterscreen used the strain with wild-type TIM10
# tim23-1 conf: tim23-1 yeast growth inhibition, confirmed; shares compounds with tim23-1 inh; S. cerevisiae tim23-1 growth, BacTiter-Glo luminescence, 24 h; inhibition, % at 20 µM; actives 83% (n = 4,400); AID 463218;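 active = inhibition above about 39% in either of two replicate wells at 20 µM, limit read from the data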;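 note: temperature-sensitive tim23-1 mutant grown at 25 °C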
# A number is an active result; 0 = inactive; - = not tested or not shown. Rows were chosen to be rich in hits. Some 4.1% of all compounds tested hit in one or more screens of this group.
SMILES,tim23-1 inh,TIM10 inh,tim10-1 inh,NLRP3 yeast inh,NALP1 yeast inh,tim10-1 confirm,TIM10 conf,tim23-1 conf
O=[N+]([O-])/C=C/c1cn(Cc2ccc(F)cc2)c2ccccc12,65,69,72,0,0,66,74,71
O=C(Nc1ccc2oc(-c3ccncc3)nc2c1)c1ccc([N+](=O)[O-])o1,69,53,45,0,0,68,75,79
O/N=C(\c1ccc(Cl)cc1)c1cc2ccccc2o1,67,53,46,0,0,67,60,64
Cc1ccc(C(=O)Nc2ccc(S(=O)(=O)N3CCCC3)cc2)o1,0,0,0,0,0,-,-,-
CN1CCN(C(c2ccccc2)c2ccccc2)CC1,0,0,0,0,-,-,-,-
COc1ccc(/C=C/C(=O)Oc2cccc(/C=N/NC(=O)Cc3ccc(Br)cc3)c2)cc1,0,0,0,0,-,-,-,-
O=C(NC(=S)Nc1ccccc1[N+](=O)[O-])c1ccccc1,0,0,0,0,0,-,-,-
Cc1sc(NC(=O)c2ccccc2)c(C(c2ccc(Cl)cc2)N2CCN(CCO)CC2)c1C (stereo unspecified),52,0,42,0,0,35,-,42
O=C1CC(c2cccc(Cl)c2)c2cc3c(cc2N1)CCC3 (stereo unspecified),60,0,41,0,0,0,-,57
CC(C)(C)C(=O)/C(=C/c1ccc(Cl)cc1)n1cncn1,52,0,51,0,0,35,-,0
Oc1ccc(/C=C/c2nc(-c3ccccc3O)n(-c3ccccc3)n2)cc1,59,0,60,0,0,51,-,64
COc1ccc(O)c(C(=O)c2cnn(S(=O)(=O)c3ccc(C)cc3)c2)c1,52,0,54,0,-,35,-,52
CCCC(=O)C1=C(O)C(C(=O)OC)C(C)(C)CC1=Nc1ccncc1 (stereo unspecified),0,0,0,0,0,-,-,-
COc1ccc(Nc2nc(-c3ccccc3)nc3ccccc23)cc1,67.5,0,51.7,0,0,40.0,-,63.0
Cc1[nH][nH]c(=O)c1C(c1ccc(-c2ccc(F)cc2)o1)c1c(C)[nH][nH]c1=O,85,0,51,0,0,0,-,60
O=C1c2ccccc2C(=O)C2OC12 (stereo unspecified),79,0,59,0,0,38,-,74
CCc1cccc2c(C(=S)N3CCCC3)c[nH]c12,0,0,0,0,0,-,-,-
COc1cc(/C=C2\SC(=O)NC2=O)ccc1OCC(=O)N1CCOCC1,0,0,0,0,-,-,-,-
O=C(/C=C/c1ccccc1Cl)c1ccc(O)cc1,63,0,40,0,0,0,-,59
CCN1/C(=C/c2ccc3cccc(C)c3[n+]2CC)Sc2ccccc21,68,77,64,0,34,74,79,72
Cc1c(NC(=O)COC(=O)c2ccc(Cl)nc2)c(=O)n(-c2ccccc2)n1C,0,0,0,0,-,-,-,-
NC(=O)c1c(NC(=O)c2cccs2)sc2c1CCCCCC2,59,0,46,0,0,0,-,58
CC(=O)Nc1ccc2nc(CN3CCN(Cc4ccc(F)cc4)C(CCO)C3)ccc2c1 (stereo unspecified),0,0,0,0,0,-,-,-
CN(C)CCN(C(=O)c1ccc(S(=O)(=O)N2CCCC2)cc1)c1nc2ccc(Br)cc2s1,0,0,0,0,0,-,-,-
CC(=O)/C=C/c1ccccc1Oc1c(F)c(F)nc(F)c1F,53.8,0,45.2,0,0,40.5,-,40.3
SMILES,tim23-1 inh,TIM10 inh,tim10-1 inh,NLRP3 yeast inh,NALP1 yeast inh,tim10-1 confirm,TIM10 conf,tim23-1 conf
COc1cccc(CN(C)C(=O)c2cc(COc3ccc(-n4cncn4)cc3)on2)c1,51,0,41,0,0,30,-,0
COc1cc(CNC2CCCC2)cc(Cl)c1OCc1ccc(F)cc1,0,0,0,0,0,-,-,-
O=C(NC(=S)Nc1cccc(C(F)(F)F)c1)c1ccc2nonc2c1,56,0,51,0,0,0,-,63
COC(=O)c1ccc(/C=C(\C#N)C(=O)NC(C)c2ccccc2)cc1 (stereo unspecified),66,61,64,0,0,62,57,58
Oc1ccccc1Oc1c(F)c(F)nc(N2CCCC2)c1F,0,0,0,0,0,-,-,-
CC(C)(Oc1ccc(Cl)cc1)C(=O)NCCN1C(=O)S/C(=C/c2cccnc2)C1=O,53,51,48,0,0,44,0,48
COc1ccc(C(=O)/C=C/C(=O)N(CC(=O)NC2CCCCC2)CC2CCCO2)c(O)c1 (stereo unspecified),50.7,48.7,46.5,0,0,56.4,51.9,60.2
Cn1c(=O)oc2cc(S(=O)(=O)N3CCN(c4ccccc4F)CC3)ccc21,0,0,0,0,0,-,-,-
Fc1ccccc1CCNc1c2c(nc3ncnn13)CCCC2,0,0,0,0,0,-,-,-
CCNc1ccc(C2(O)C(=O)c3ccccc3C2=O)cc1,0,0,0,0,0,-,-,-
Cc1ccc(Nc2cc(C)nc3ccc(C)cc23)cc1,0,0,0,0,0,-,-,-
O=C(O)c1cccc(Nc2ncnc3c2cnn3-c2ccccc2)c1,0,0,0,0,0,-,-,-
Cc1[nH]c2ccccc2c1N=Nc1ccc(F)cc1,70,0,63,0,0,0,-,0
CN(C)S(=O)(=O)c1ccc(NC(=O)CN2CCN(c3ccccn3)CC2)cc1,0,0,0,0,0,-,-,-
Oc1c(Br)cc(Br)cc1C=Nc1cccnc1,79.4,67.0,56.9,0,45.4,41.7,48.0,89.8
CC1CCc2[nH]c3ccc(C(=O)N4CCCC(C(F)(F)F)C4)cc3c2C1 (stereo unspecified),68,0,42,0,-,0,-,55
CNC(=S)Nc1ccc(C23CC4CC(CC(C4)C2)C3)cc1,63,50,62,0,0,48,39,79
CC1CCc2sc(C(=O)N=Nc3c(O)[nH]c4ccccc34)cc2C1 (stereo unspecified),0,0,0,0,-,-,-,-
O=C1c2ccc([N+](=O)[O-])cc2S(=O)(=O)N1Cc1ccccc1,76,53,72,0,0,69,43,86
Cc1cccc(N2CCN(c3nc4ccccc4n4cnnc34)CC2)c1C,64,53,70,0,0,0,42,72
O=C(Nc1ccc(F)cc1F)N1CCN(CCc2ccccc2)CC1,0,0,0,0,-,-,-,-
COc1ccc(C(=O)/C=C2/C(=O)Nc3ccccc32)cc1,88,91,84,0,0,88,80,85
CCn1c2ccccc2c2cc(/C=N/n3cnnc3)ccc21,0,0,0,0,0,-,-,-
COc1ccc(NC(=O)/C(Cl)=C(/Cl)S(=O)Cc2ccccc2)cn1 (stereo unspecified),86,69,49,0,0,34,84,0
N#Cc1nc(Cl)c(Cl)c(NN)c1Cl,0,0,0,0,-,-,-,-
